Apoferritin bind = binds horse apoferritin like a general anesthetic | apoferritin/1-aminoanthracene competitive binding, fluorescence | P02791 | 0.074% of 350,000 active | Potency, µM (doses to about 77.5 µM), for the others: at the top dose activity change, negative = displacement, usual class: inhibitors | AID 485281; further: potency means the concentration at half of the fitted maximal effect; on the % scale 0 is the no-effect control and ±100 the full control effect; nearly all actives have a fitted effect of over 20% in size
Target sequence (P02791 2-175 limits assumed): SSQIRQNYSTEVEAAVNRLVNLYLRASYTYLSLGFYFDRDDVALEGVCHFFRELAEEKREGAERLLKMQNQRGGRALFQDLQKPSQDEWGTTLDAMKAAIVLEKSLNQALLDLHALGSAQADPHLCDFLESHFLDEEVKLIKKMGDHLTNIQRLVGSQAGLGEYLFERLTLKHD
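Steps: apoferritin (10 uM) was premixed with half-saturated 1-AMA in PBS, compounds were pin-transferred, plates stood 10 min at room temperature, fluorescence was read at 380/535 nm, and curves were fitted with a Hill equation.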
CCT modulator = cytosolic chaperonin activity modulation; purified chaperonin ATPase assay, HTRF ADP detection, 30 min; activity change, % (concentration not given with the values), hits read low; 0.3% of 360,000 active; AID 651819; in the data active means activity change below about -30%; further: on the % scale 0 is the no-effect control and ±100 the full control effect
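TRiC at 40 or 20 nM final (batch-dependent) in 30 mM Tris pH 7.4, 100 mM KCl, 5 mM MgCl2, 1 mM DTT, with compound at single 76 uM and 10 uM ATP, 30 min at 37 deg C. ADP detected by HTRF Transcreener, 665/615 ratio.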
TDP43 rescue = inhibitors of TDP-43 toxicity in yeast; TDP-43 expressing yeast growth rescue, BacTiter-Glo, 24 h; Potency, µM (doses to about 46.1 µM), for the others: at the highest dose growth rescue (activation), hits mostly activators; 1.8% of 410,000 active; further: potency means the concentration at half of the fitted maximal effect; % of control where 0% means no effect; nearly all actives have a fitted effect of over 50% in size
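In this qHTS, compounds that restore growth of yeast expressing TDP-43 appear as activators. Cells (OD600=0.02, galactose medium, raffinose-pregrown) are incubated with compound 24 hr at 30 deg C and growth is quantified by BacTiter-Glo.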
Mito fusion yeast = blocks mitochondrial division or promotes mitochondrial fusion; S. cerevisiae fusion-defective mutant growth rescue, CellTiterGlo 48 h; Potency, µM (doses to about 46.1 µM), inactives show top-dose growth rescue (activation), actives largely listed as activators; 0.23% of 320,000 active; AID 485298; further: potency means the concentration at half of the fitted maximal effect; % of control where 0% means no effect; nearly all actives have a fitted effect of over 45% in size
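S. cerevisiae fusion-defective temperature-sensitive mutants (e.g. fzo1-1, mgm1-5) grown 48 h at 37C in YPEG (ethanol/glycerol non-fermentable) medium with 23 nl compound per well; growth rescue read as CellTiterGlo luminescence.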
aSyn yeast inh = inhibitors of alpha-synuclein toxicity in yeast. Yeast expressing alpha-synuclein, growth rescue, BacTiter-Glo, 24 h. Potency, µM (top dose mostly 46.1 µM), without a hit: at the highest dose growth rescue (activation), actives largely listed as activators. 0.14% of 370,000 active; further: potency means the concentration at half of the fitted maximal effect; % of control where 0% means no effect; nearly all actives have a fitted effect of over 65% in size
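Rescue of yeast growth: cells expressing toxic alpha-synuclein, induced in galactose at OD600 0.02, incubated with compound 24 h at 30 C. ATP luminescence quantified growth; inhibitors of toxicity appear as activators.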
Akt phos inh = blocks phosphorylation of Akt; Neuro2A IGF-stimulated pAkt S473 HTRF, 20 min; stronger effect = lower value; activity change, % for hits at 50 µM; 0.32% of 360,000 active; AID 651550; in the data active means activity change below about -80%; inconclusive means mostly about -51% to -80%; further: on the % scale 0 is the no-effect control and ±100 the full control effect
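Single-point screen (50 µM final compound) in Neuro2A cells stimulated 20 min with 6 nM IGF at 37 deg C. After lysis, Ser473-phosphorylated Akt read by HTRF (ex 330 nm, em 615/665 nm) as the 665/615 ratio.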
* marks the source's active call; other numbers are inactive results; i = inactive; ? = inconclusive; nt = no result shown; [ ] = remark or other dose. Most compounds without a hit are left out; they make up all but 2.5% or so of the library. Unless noted, the call rests on the fitted dose curve; in most records, active means well fitted curve in the direction sought with a large enough effect; inconclusive means small, poorly fitted or top-dose-only effect, or another doubt; inactive means no such curve, though single readings can be large; an effect the other way counts as inactive or inconclusive.

SMILES | Apoferritin bind | CCT modulator | TDP43 rescue | Mito fusion yeast | aSyn yeast inh | Akt phos inh
O=C1NCCc2c1[nH]c1c(Cl)ccc(Cl)c21 | -15.4% | 2.3 | 10µM* | 16.3% | 14.0% | i
O=C(COC(=O)c1ccc(Br)cc1)NCc1ccc(F)cc1 | -3.5% | 1.8 | nt | -4.1% | -10.4% | i
COc1ccc(N2CCN(c3ncnc4scc(-c5ccc(F)cc5)c34)CC2)cc1 | -0.3% | -2.4 | 12.6µM* | 4.2% | -0.3% | i
CN(C(=O)CCc1nc(-c2ccccc2F)no1)c1ccc(Cl)cc1 | -12.7% | nt | 22.4µM* | nt | nt | nt
COc1ccc2oc(=O)c(-c3csc(Nc4cccc(O)c4)n3)cc2c1 | -4.7% | 0.0 | -48.3% | 15.8µM* | -15.7% | i
COc1cc(OC)cc(C(=O)N2CCN(c3ccccc3F)CC2)c1 | -14.7% | -1.1 | ? | 4.9% | 4.1% | i
O=C(c1cccc(F)c1)N1CCC(c2c[nH]c3ccccc23)(c2c[nH]c3ccccc23)CC1 | 9.8% | nt | 4.3% | nt | nt | nt
CC[C@H](C)[C@H](NC(=O)[C@H](CCC(=O)O)NC(=O)CNC(=O)[C@H](CCCCN)NC(=O)[C@H](CCC(=O)O)NC(=O)[C@H](CCSC)NC(=O)[C@H](CCSC)NC(=O)[C@H](CCSC)NC(=O)[C@H](CCC(=O)O)NC(=O)CNC(=O)[C@H](CO)NC(=O)[C@H](CO)NC(=O)[C@H](CO)NC(=O)[C@@H](N)CC(N)=O)C(=O)N[C@@H](CCCCN)C(=O)O | -1.6% | nt | nt | nt | nt | nt
O=C(OCC(=O)C12CC3CC(CC(C3)C1)C2)c1ccc(CO)cc1 | nt | -0.7 | ? | 0.7% | 3.2% | i
CC(C)C[C@H](N)C(=O)N[C@H](C(=O)N[C@@H](CCCN=C(N)N)C(=O)N[C@H](CS)C(=O)NCC(=O)N[C@@H](CCCCN)C(=O)N[C@@H](Cc1cnc[nH]1)C(=O)N[C@@H](CO)C(=O)N[C@@H](CCCN=C(N)N)C(=O)O)C(C)C | -5.4% | nt | nt | nt | nt | nt
COc1ccc(C2CC(c3ccc(Br)cc3)=NN2C(=O)c2cccnc2)cc1 (centres undefined) | -13.8% | -0.7 | ? | 17.8µM* | ? | i
CSc1ccc(CNC(=O)Cn2c(-c3cccs3)cc3cc(F)ccc32)cc1 | 80.2% | nt | 10.3% | nt | nt | nt
O=C(Nc1ccc2ccccc2c1)c1ccc(Br)o1 | ? | -1.4 | 20µM* | 2.1% | -4.2% | i
O=C(N/N=C/c1ccncc1)c1sc2ccccc2c1Cl | -6.8% | -83.6* | 5.1% | -9.0% | -1.1% | nt
Oc1c(N=Nc2nn[nH]n2)ccc2ccccc12 | nt | -1.0 | 35.5µM* | nt | -26.1% | i
O=C(CN1C(=O)COc2ccc(S(=O)(=O)NC3CCCC3)cc21)Nc1ccc(Cl)cc1 | -7.3% | nt | 15.6% | nt | nt | nt
CCOP(=O)(OCC)C(=Cc1cc(C(C)(C)C)c(O)c(C(C)(C)C)c1)P(=O)(OCC)OCC | 2.7% | nt | nt | nt | nt | nt
O=C(c1ccc(CS(=O)c2ccccc2Cl)o1)N1CCN(c2cccc(C(F)(F)F)c2)CC1 (centres undefined) | -13.9% | nt | 17.8µM* | nt | nt | nt
CCN(C(=O)Cn1c(SCc2ccccc2F)nc2cccnc21)c1ccccc1 | -14.2% | nt | 2.5% | nt | nt | nt
COc1ccc(F)cc1C1=CC(=O)C[C@H](c2ccc3c(c2)OCO3)C1 | nt | 0.3 | 22.4µM* | 24.4% | 1.4% | i
S=C(NCCSCc1c(Cl)cccc1Cl)Nc1ccccc1 | -18.6% | 0.6 | 10µM* | -2.9% | 4.5% | i
O=c1c2cccnc2n(Cc2ccccc2F)c(=O)n1Cc1ccccc1Cl | -1.1% | nt | 23.1% | nt | nt | nt
CCOC(=O)c1c(NC(=O)CSc2cn(CCNC(=O)c3c(F)cccc3F)c3ccccc23)sc2c1CCC2 | -11.9% | nt | 8.0% | nt | nt | nt
Cc1ccc(O)c(C2=Nc3ccccc3N=C(c3ccco3)C2)c1 | 33.5% | -2.5 | 7.5% | 2.9% | 3.2% | ?
O=C(c1ccc(-c2ccc([N+](=O)[O-])cc2)o1)N1CCCC(C(F)(F)F)C1 (centres undefined) | nt | 0.1 | 35.5µM* | 17.8% | -8.6% | i
SMILES | Apoferritin bind | CCT modulator | TDP43 rescue | Mito fusion yeast | aSyn yeast inh | Akt phos inh
CC(=O)/C=C1\OCc2cc(OCc3ccccc3)ccc21 | nt | nt | 10µM* | nt | 3.2% | i
CC(C)(Sc1cc(C(C)(C)C)c(O)c(C(C)(C)C)c1)Sc1cc(C(C)(C)C)c(O)c(C(C)(C)C)c1 | 0.9% | -2.7 | 19.8% | -8.0% | -2.9% | i
O=C(O)[C@H](Cc1c[nH]c2ccccc12)N1C(=O)C2=CCCC=C2C1=O | 14.7% | nt | nt | nt | nt | nt
CC(C)(CCC(=S)N1CCOCC1)C1CCCCC1 | ? | -39.8* | nt | -15.9% | 2.8% | i
Cc1noc(-c2ccc(CSCCC(=O)O)cc2)c1NC(=O)OC(C)c1ccccc1Cl (centres undefined) | -6.9% | nt | nt | nt | nt | nt
CCCN1CCC(NC(=O)CCc2nnc(-c3ccccc3)o2)CC1 | -8.3% | -70.0* | -8.5%[0.397 µM] | -2.3% | -5.9% | i
CC12CCC(C(=O)Nc3cccc(Cl)c3)(C(Br)C1=O)C2(C)C (centres undefined) | -23.8% | -1.1 | 20µM* | 16.6% | 12.2% | i
CCNC(=O)CN(c1ccc(Cl)cc1)S(=O)(=O)c1ccccc1 | -12.4% | 0.0 | 11.2µM* | -1.3% | -6.0% | i
COc1ccc(OC)c(NC(=O)NNC(=O)c2cc3occc3[nH]2)c1 | -0.3% | -68.3* | -22.1% | 0.0% | 0.0% | nt
COc1ccc(OCCn2cnc(Cl)c2Cl)cc1 | -0.8% | -0.1 | 15.7% | -3.7% | 2.8% | i
O=C(COC(=O)C1CCN(c2ccc(C(F)(F)F)cn2)CC1)NCc1ccccc1 | nt | 2.1 | 22.4µM* | -2.1% | 0.5% | i
O=C1C2C(C(=O)N1/N=C/c1ccc([N+](=O)[O-])o1)C1C=CC2C12CC2 (centres undefined) | -2.1% | -0.9 | 17.8µM* | 1.0% | 26.0% | i
Cc1c(C(=O)N(C)Cc2ccc(F)cc2)sc(=O)n1Cc1ccc(Cl)c(Cl)c1 | nt | -8.6 | 22.4µM* | nt | ? | i
CCC(=O)Nc1c(C(=O)N2CCN(c3ccccn3)CC2)cnn1-c1ccc(C)cc1 | -4.1% | 1.6 | 18.3% | -4.3% | -0.4% | i
CCOC(=O)N1CCN(/[N+]([O-])=N/Oc2ccc([N+](=O)[O-])cc2[N+](=O)[O-])CC1 | ? | nt | nt | -7.5% | -34.4% | nt
Cc1cccc(NC(=S)NNC(=O)COc2ccc(Cl)cc2Cl)c1 | -11.7% | 1.1 | 9.3% | 22.4µM* | -5.8% | i
c1ccc(N=c2nc(-c3ccccc3)n(-c3ccccc3)s2)cc1 | nt | nt | nt | nt | -25.6% | nt
Cc1ccc(Cn2c(C)c3cnn(CC(=O)N4CCN(c5ccc(F)cc5)CC4)c(=O)c3c2C)cc1 | 0.1% | nt | 15.8µM* | nt | nt | nt
N#Cc1nc(NCCO)nc(Nc2ccccc2)n1 | -2.2% | nt | nt | nt | nt | nt
COc1ccc(-c2ccc(C(=O)Nc3cccc(NS(C)(=O)=O)c3)c3occc23)c(C)c1 | nt | 1.8 | 14.1µM* | nt | -7.0% | i
Cc1c(-c2ccccc2)nc2ccccc2c1C(=O)O | -8.1% | -2.2 | -15.5% | 2.6% | 0.1% | i
COc1ccc(C2=CC(=O)C[C@H](c3ccc(F)cc3)C2)c(F)c1F | nt | -1.3 | 15.8µM* | ? | 20.6% | i
